FAS-TE inh = FAS thioesterase domain inhibitors, primary screen, biochemical, fluorescence intensity, uHTS; AID 602261, 2012; inhibition, % at 15 µM; Fatty acid synthase (Homo sapiens), P49327; recombinant FAS-TE, OMFH fluorogenic substrate, fluorescence endpoint; 360,000 tested, 0.67% active;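 active = compounds whose normalised, plate-corrected inhibition of enzyme fluorescence in the single-dose primary screen is 50% or more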
Target sequence (P49327 whole entry, looked up, the tested form may be a part): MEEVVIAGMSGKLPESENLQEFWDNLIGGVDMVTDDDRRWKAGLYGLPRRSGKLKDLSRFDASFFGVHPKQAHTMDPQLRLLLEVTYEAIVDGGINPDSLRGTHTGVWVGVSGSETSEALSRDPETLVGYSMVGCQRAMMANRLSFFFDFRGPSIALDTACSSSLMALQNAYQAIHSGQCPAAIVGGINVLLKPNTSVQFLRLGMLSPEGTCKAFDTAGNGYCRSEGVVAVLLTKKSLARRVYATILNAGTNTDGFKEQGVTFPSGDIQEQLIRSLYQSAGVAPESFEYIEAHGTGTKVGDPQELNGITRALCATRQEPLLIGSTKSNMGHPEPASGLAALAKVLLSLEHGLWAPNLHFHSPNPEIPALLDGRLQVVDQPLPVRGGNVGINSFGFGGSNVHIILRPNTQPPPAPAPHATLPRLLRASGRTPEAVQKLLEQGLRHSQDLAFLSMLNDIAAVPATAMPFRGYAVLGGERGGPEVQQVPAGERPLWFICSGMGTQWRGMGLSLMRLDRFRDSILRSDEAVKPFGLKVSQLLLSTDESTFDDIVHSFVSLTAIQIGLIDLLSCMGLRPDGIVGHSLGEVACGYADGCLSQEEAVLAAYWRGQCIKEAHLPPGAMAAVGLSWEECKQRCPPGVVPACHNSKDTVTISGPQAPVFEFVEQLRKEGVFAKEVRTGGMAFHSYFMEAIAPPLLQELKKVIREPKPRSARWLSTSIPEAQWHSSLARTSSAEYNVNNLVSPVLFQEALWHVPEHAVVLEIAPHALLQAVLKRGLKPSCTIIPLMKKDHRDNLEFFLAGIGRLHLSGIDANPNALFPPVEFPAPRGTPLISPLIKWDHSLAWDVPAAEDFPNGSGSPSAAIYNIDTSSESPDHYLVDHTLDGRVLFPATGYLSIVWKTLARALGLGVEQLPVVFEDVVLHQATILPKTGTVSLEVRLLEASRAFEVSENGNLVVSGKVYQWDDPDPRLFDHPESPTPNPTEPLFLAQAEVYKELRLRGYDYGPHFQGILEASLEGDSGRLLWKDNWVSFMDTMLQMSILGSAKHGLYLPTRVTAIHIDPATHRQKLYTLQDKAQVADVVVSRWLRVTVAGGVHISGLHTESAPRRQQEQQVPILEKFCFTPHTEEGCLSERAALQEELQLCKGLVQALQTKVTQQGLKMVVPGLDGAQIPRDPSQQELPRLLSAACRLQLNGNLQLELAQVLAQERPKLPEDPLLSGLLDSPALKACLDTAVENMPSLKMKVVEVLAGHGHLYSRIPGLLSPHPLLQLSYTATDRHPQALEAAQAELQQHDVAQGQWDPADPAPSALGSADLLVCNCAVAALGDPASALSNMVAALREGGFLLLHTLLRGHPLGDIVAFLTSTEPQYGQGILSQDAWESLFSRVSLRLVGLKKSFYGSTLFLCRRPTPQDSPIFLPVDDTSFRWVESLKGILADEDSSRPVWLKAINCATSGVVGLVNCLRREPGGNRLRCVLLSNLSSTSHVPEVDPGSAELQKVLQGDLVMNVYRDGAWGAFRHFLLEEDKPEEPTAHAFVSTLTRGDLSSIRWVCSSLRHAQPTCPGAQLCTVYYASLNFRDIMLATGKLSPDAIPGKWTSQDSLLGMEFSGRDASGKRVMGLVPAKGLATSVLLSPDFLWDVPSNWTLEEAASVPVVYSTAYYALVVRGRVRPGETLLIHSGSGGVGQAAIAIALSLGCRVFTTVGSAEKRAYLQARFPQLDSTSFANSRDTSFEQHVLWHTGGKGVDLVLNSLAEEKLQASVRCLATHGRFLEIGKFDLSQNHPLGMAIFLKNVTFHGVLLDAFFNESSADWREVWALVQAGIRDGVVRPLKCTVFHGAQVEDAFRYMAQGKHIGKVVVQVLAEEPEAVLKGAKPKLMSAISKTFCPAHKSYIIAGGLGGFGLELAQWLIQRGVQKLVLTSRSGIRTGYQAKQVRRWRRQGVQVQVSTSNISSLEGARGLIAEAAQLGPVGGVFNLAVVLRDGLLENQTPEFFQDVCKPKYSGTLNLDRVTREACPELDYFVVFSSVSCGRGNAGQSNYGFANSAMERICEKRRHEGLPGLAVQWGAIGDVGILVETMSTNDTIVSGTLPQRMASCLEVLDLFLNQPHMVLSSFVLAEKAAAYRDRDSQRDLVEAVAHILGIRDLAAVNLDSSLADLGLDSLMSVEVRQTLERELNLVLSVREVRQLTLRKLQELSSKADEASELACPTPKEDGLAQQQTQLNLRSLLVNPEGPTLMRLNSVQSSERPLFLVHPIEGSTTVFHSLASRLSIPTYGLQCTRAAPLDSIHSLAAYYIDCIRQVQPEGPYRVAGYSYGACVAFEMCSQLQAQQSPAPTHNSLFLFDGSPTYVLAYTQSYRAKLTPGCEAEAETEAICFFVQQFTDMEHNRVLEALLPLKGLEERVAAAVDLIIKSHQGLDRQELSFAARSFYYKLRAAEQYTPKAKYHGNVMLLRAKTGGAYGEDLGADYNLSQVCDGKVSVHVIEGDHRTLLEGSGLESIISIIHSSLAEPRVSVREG
rCAG RNA binder = binders of r(CAG) RNA repeats, primary screen, biochemical, fluorescence; r(CAG) RNA repeat, TO-PRO-1 dye displacement fluorescence; inhibition, % at 3 µM; 370,000 tested, 1.3% active; AID 651821, 2012;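 active = inhibition above the plate cutoff, the mean of all test compounds on that plate plus 3 SD, cut at about 35% in these data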;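 note: higher means more dye released from RNA so lower well fluorescence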
NadD inh = inhibitors of S. aureus NadD, primary screen, biochemical, colorimetric, uHTS | Nicotinate-nucleotide adenylyltransferase NadD (Staphylococcus aureus N315) | purified NadD enzyme, colorimetric absorbance read-out | inhibition, % at 20 µM | 360,000 tested, 0.78% active | AID 602399, 2012; in the data active = inhibition above about 26%
NR3A LBD binder = binders of NR3A ligand-binding domain, primary screen, biophysical, differential scanning fluorimetry, uHTS; Glutamate receptor ionotropic, NMDA 3A (GRIN3A) ligand-binding domain; NR3A LBD differential scanning fluorimetry, Tm shift; 0% = protein alone, 100% = glycine-bound protein; Tm shift relative to glycine control, % at 25 µM; 340,000 tested, 2.5% active; AID 1259313, 2017;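 active = melting temperature shift of at least 10% of the positive control shift, at one fixed dose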
rCAG bind conf = small molecules binding CAG repeat RNA – biochemical, fluorescence, confirmation; shares compounds with rCAG RNA binder; r(CAG) RNA repeat, TO-PRO-1 dye displacement fluorescence; inhibition, % at 3 µM; 4,300 tested, 70% active;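 active = inhibition above a per-plate cutoff, the mean inhibition of sample wells plus 3 SD, cut at about 35% in these data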;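 note: loss of TO-PRO-1 fluorescence as compound displaces dye from 1x1 AA loop RNA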
dCAG dye counter = displacement of TO-PRO-1 from CAG DNA duplex, counter-screen for rCAG RNA repeat binder project, biochemical, fluorescence, TO-PRO-1 dye, d(CAG) DNA oligo | shares compounds with rCAG RNA binder | d(CAG) DNA oligo TO-PRO-1 dye displacement | inhibition, % at 3 µM | 4,300 tested, 94% active;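 active = inhibition above its plate's cutoff, the mean test-well inhibition plus 3 SD, cut at about 4.8% in these data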;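 note: hits displace the dye from DNA and so lower well fluorescence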
A number is an active result. Most compounds without a hit are left out; they make up all but 4.3% or so of the library.

Screening C=CCOc1cccc(/C=N/NC(=O)CN(c2cc(Cl)ccc2OC)S(=O)(=O)c2ccc(C)c([N+](=O)[O-])c2)c1 returned FAS-TE inh inactive, rCAG RNA binder inactive, NadD inh inactive and NR3A LBD binder inactive.
`CC(=O)NS(=O)(=O)c1ccc(NC(=O)/C=C/c2cn(-c3ccccc3)nc2-c2ccccc2)cc1` gave FAS-TE inh inactive, rCAG RNA binder 87.4, NadD inh inactive, NR3A LBD binder inactive, rCAG bind conf 86.4 and dCAG dye counter 66.4.
`Cc1ccc(N=C2NC(=O)CS2)cc1` gave FAS-TE inh inactive, rCAG RNA binder inactive, NadD inh inactive and NR3A LBD binder inactive.
For CCOC(=O)c1ccc(N2NC(=O)/C(=C/c3ccc(OC(=O)c4ccco4)c(OC)c3)C2=O)cc1 the results were rCAG RNA binder 83.8, rCAG bind conf 90.4 and dCAG dye counter 66.2.
For CCC(C)N(C(=O)CSc1nnc(-c2cc(OC)c(OC)c(OC)c2)o1)C(C)CC (configuration not stated) the results were rCAG RNA binder inactive.
CCn1c(-c2csc3ccccc23)n[nH]c1=S was read as FAS-TE inh inactive, rCAG RNA binder inactive, NadD inh inactive and NR3A LBD binder inactive.
`C[C@H]1COc2cc(Br)ccc2S(=O)(=O)N1Cc1cn(CCC2OCCCO2)nn1` gave rCAG RNA binder inactive.
For CCCC(=O)Nc1nc2ccc(OCC)cc2s1 the results were FAS-TE inh inactive, rCAG RNA binder inactive, NadD inh inactive and NR3A LBD binder inactive.
`COc1cc(/C=C2/C(=O)N(c3ccc(C)c(C)c3)N=C2C)cc([N+](=O)[O-])c1O` gave FAS-TE inh inactive, rCAG RNA binder 37, NadD inh inactive, NR3A LBD binder inactive, rCAG bind conf 46 and dCAG dye counter 12.
Screening CC(=O)CC[C@@H]1CC[C@]2(CCCN(C(=O)c3ccc4ccccc4n3)C2)O1 returned rCAG RNA binder inactive.
CC(=O)Nc1ccc2nc(NC(=O)c3cccs3)sc2c1 was read as FAS-TE inh inactive, rCAG RNA binder inactive, NadD inh inactive and NR3A LBD binder inactive.
Screening CCCCCCCCN1C(=O)[C@@H](CC(=O)NCCCOCCCC)C[C@@]2(C(=O)OC)C1=C[C@H](C(C)(C)C)O[C@@H]2C returned rCAG RNA binder inactive.
O=c1cc(-c2ccc(O)c(O)c2)oc2c1ccc1ccccc12 was read as FAS-TE inh inactive, rCAG RNA binder 57, NadD inh inactive, NR3A LBD binder inactive, rCAG bind conf 61 and dCAG dye counter 28.
CCOC(=O)CC(=O)CSc1nc2c(sc(=S)n2-c2ccc(C)c(C)c2)c(=O)[nH]1 was read as FAS-TE inh inactive, rCAG RNA binder 70, NadD inh inactive, NR3A LBD binder inactive, rCAG bind conf 63 and dCAG dye counter 23.
Cc1ccc(NC(=S)NNC(C)(C)C)cc1 was read as FAS-TE inh inactive, rCAG RNA binder inactive, NadD inh inactive and NR3A LBD binder inactive.
`COc1cc(C2C3=C(Nc4nc(N)[nH]c(=O)c42)c2ccccc2C3=O)ccc1O` (configuration not stated) gave FAS-TE inh inactive, rCAG RNA binder 60.5, NadD inh inactive, NR3A LBD binder inactive, rCAG bind conf inactive and dCAG dye counter 20.1.
Screening C[C@@H]1OCN(C)[C@H]2C[C@H]3c4[nH]c5cccc(-c6ccc7c(c6)OCO7)c5c4CCN3C[C@@H]12 returned rCAG RNA binder inactive.
Screening O=C(CSCc1ccc(Cl)cc1)Nc1cccc(C(=O)Nc2ccccc2C(=O)O)c1 returned FAS-TE inh inactive, rCAG RNA binder 76, NadD inh inactive, NR3A LBD binder 10, rCAG bind conf 83 and dCAG dye counter 43.
Fc1ccccc1-c1n[nH]c(=S)n1N=Cc1cccc(OCc2ccccc2)c1 was read as rCAG RNA binder 73, rCAG bind conf 64 and dCAG dye counter 24.
C=CCN1C(=O)[C@H](CC(=O)NCc2ccc(C)o2)[C@@]2(C(=O)OCC)CCCC=C12 was read as rCAG RNA binder inactive.

Screens as filed in PubChem BioAssay.
